Screening results from PubChem BioAssay.
ROS inducer – inducers of reactive oxygen species in cancer cells; U2OS ROS induction, H2DCF-DA fluorescence; ROS induction (% of piperlongumine), % at 10 µM; 46,000 compounds, 2% hits; in the data active means ROS induction above about 79%, passing the limit was not always enough
YB-1 expr inh – YB-1 expression inhibition. U2OS, qRT-PCR YB-1 vs CDIP delta delta Cp, 16 h; active compounds read high; zero = DMSO, each unit about twofold. delta delta Cp (YB-1 minus CDIP) (test concentration not listed). 30,000 compounds, 0.37% hits. AID 434959;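 active means delta delta Cp rounded down to an integer at or above 3, about 3 SD of DMSO wells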;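 further: higher means less YB-1 transcript or more CDIP transcript relative to DMSO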
Each line names hits and unclear results; the compound was inactive in the other large screens. Rows were chosen to be rich in hits. Some 2.1% of all compounds tested hit in one or more screens of this group.

C[C@@H]1CN([C@@H](C)CO)C(=O)c2cccc(NS(=O)(=O)c3cn(C)cn3)c2O[C@@H]1CN(C)Cc1ccc2c(c1)OCO2	none
CCCNC(=O)c1[nH]c2ccccc2c1Sc1ccc(C)cc1	none (no result: YB-1 expr inh)
CS(=O)(=O)N1CCC(C(=O)N2CCCCC2)CC1	none (no result: YB-1 expr inh)
O=C(NCCN1CCC(Cc2ccccc2)CC1)c1ccc(-c2ccccc2)s1	none (no result: YB-1 expr inh)
C[C@H]1CN([C@@H](C)CO)C(=O)Cc2cc(NC(=O)Nc3cccc4ccccc34)ccc2O[C@@H]1CN(C)Cc1ccc(-c2ccccc2)cc1	ROS inducer 131.6
c1ccc(Cn2ccnc2SCc2nnc(-c3ccccc3)o2)cc1	ROS inducer 105 (no result: YB-1 expr inh)
CCCn1c2ccccc2c2nnc(SCC(=O)N3c4ccccc4Sc4ccccc43)nc21	none (no result: YB-1 expr inh)
CNC(=O)C1CC(=O)N(C2CCCCCC2)C1 (stereo unspecified)	none (no result: YB-1 expr inh)
C[C@@H]1CN([C@@H](C)CO)C(=O)c2cc(NC(=O)Nc3ccc4c(c3)OCO4)ccc2O[C@@H]1CN(C)C(=O)Nc1ccc(C(F)(F)F)cc1	ROS inducer 227
CC(C)NC(=O)Cn1nc(Cc2ccncc2)c2ccccc2c1=O	none (no result: YB-1 expr inh)
C[C@H]1CN([C@@H](C)CO)C(=O)c2cc(NC(=O)CCC(F)(F)F)ccc2O[C@@H]1CN(C)Cc1ccc(-c2ccccc2)cc1	ROS inducer 82
c1ccc(CCn2c(CSc3nc4ccccc4o3)nc3ccccc32)cc1	none (no result: YB-1 expr inh)
Cc1ccc(NC(=O)CSc2nc3c(sc4ccccc43)c(=O)n2CC2CCCO2)cc1C (stereo unspecified)	none (no result: YB-1 expr inh)
O=C(Cn1c(=O)c2cccn2c2ccccc21)NCc1ccccc1	none (no result: YB-1 expr inh)
COc1ccc(OC)c(NC(=O)CSc2nc(-c3ccccc3)cs2)c1	none (no result: YB-1 expr inh)
C[C@@H]1CCCCO[C@H](CN(C)C(=O)CCCN(C)C)[C@@H](C)CN([C@H](C)CO)C(=O)c2cc(NS(=O)(=O)c3ccc(Cl)cc3)ccc2O1	ROS inducer 99
COc1ccc(C#Cc2cnc3c(c2)C(=O)N([C@H](C)CO)C[C@H](C)[C@H](CN(C)Cc2cccc(C(F)(F)F)c2)O3)cc1OC	none
COc1cc(C2OCC3C(c4cc(OC)c5c(c4)OCO5)OCC23)cc(OC)c1OC (stereo unspecified)	none
O=C(NCc1cccc2ccccc12)c1ccc2c3c(cccc13)CC2	none (no result: YB-1 expr inh)
O=C(NCc1ccccn1)c1cc(-c2ccccc2)on1	none (no result: YB-1 expr inh)
CCN(CC)c1cc(-c2cccs2)nc(SCC(=O)c2cccs2)c1C#N	ROS inducer 220
c1ccc(Nc2ncnc3sc4c(c23)CCCC4)cc1	ROS inducer 103 (no result: YB-1 expr inh)
CCOC(=O)C1CCN(C(=O)c2ccc(CC)cc2)CC1	none (no result: YB-1 expr inh)
C[C@H](CO)N1C[C@H](C)[C@H](CN(C)Cc2ccc(C(F)(F)F)cc2)Oc2c(NC(=O)Nc3ccc4c(c3)OCO4)cccc2C1=O	none
Cc1noc(C)c1S(=O)(=O)N(C)C[C@H]1OCCCC[C@@H](C)Oc2ccc(NS(=O)(=O)c3ccc(Cl)cc3)cc2C(=O)N([C@H](C)CO)C[C@@H]1C	ROS inducer 110
C[C@@H]1CCCCO[C@@H](CN(C)C(=O)CCCN(C)C)[C@@H](C)CN([C@H](C)CO)C(=O)c2cc(NS(C)(=O)=O)ccc2O1	YB-1 expr inh 9.7
C[C@H](CO)N1C[C@H](C)[C@H](CN(C)Cc2ccccc2)Oc2ccc(NC(=O)Nc3cccc4ccccc34)cc2CC1=O	none
C[C@@H]1CN([C@@H](C)CO)C(=O)c2cccc(NC(=O)Nc3ccc4c(c3)OCO4)c2O[C@@H]1CN(C)Cc1ccc(C(=O)Nc2ccccc2N)cc1	none
Cc1ccc2c(c1)c1nc3ccccc3nc1n2CCN1CCOCC1	ROS inducer 78.0 (no result: YB-1 expr inh)
CC(C)(C)c1ccc(C(=O)N2CCN(c3ccc([N+](=O)[O-])c(NCc4cccnc4)c3)CC2)cc1	ROS inducer 106.5 (no result: YB-1 expr inh)
COc1ccc(CCNC(=O)c2ccc3c(=O)n(CCC4=CCCCC4)c(=S)[nH]c3c2)cc1OC	ROS inducer 95.6 (no result: YB-1 expr inh)
C=C1C(=O)OC2C3=C(C)C(=O)CC3C(C)CC(O)C12 (stereo unspecified)	none
Cc1ccccc1NC(=O)COc1ccc(C)c([N+](=O)[O-])c1	ROS inducer 113.7 (no result: YB-1 expr inh)
Cc1cccc(C)c1NC(=O)CC1C(=O)N(Cc2ccccc2)C(C)c2nc3ccccc3n21 (stereo unspecified)	none (no result: YB-1 expr inh)
CCN1C(=S)NC2c3cc(Br)ccc3OC1(C)C2C(=O)Nc1ccc(Cl)cc1 (stereo unspecified)	none (no result: YB-1 expr inh)
COc1ccc(C2OCC3C(c4cc(OC)c5c(c4)OCO5)OCC23)cc1OC (stereo unspecified)	YB-1 expr inh 5
CC1CCN(C(=O)CNC(=O)c2cccs2)CC1	none (no result: YB-1 expr inh)
Cc1c(CC(=O)NN)sc2ccc(Cl)cc12	none (no result: YB-1 expr inh)
Cc1ccc(-c2cn3c4ccccc4nc3n2CCN2CCOCC2)cc1	none (no result: YB-1 expr inh)
Cc1ccc(-n2c(=O)c(C#N)cc3c(=O)n4ccccc4nc32)cc1	none (no result: YB-1 expr inh)
O=C1O[C@@H](c2ccccc2)[C@@H](c2ccccc2)N2[C@@H](c3ccc(OCCO)cc3)[C@]3(C(=O)Nc4ccccc43)[C@@H](C(=O)N3CCN(c4ncccn4)CC3)[C@H]12	ROS inducer 96.5
O=C(CC(c1ccccc1)c1ccccc1)Nc1ccccn1	none (no result: YB-1 expr inh)
CC(C)NC(=O)CSCc1cnn(-c2ccccc2)c1-n1cccc1	none (no result: YB-1 expr inh)
CSc1sc(C(=O)Sc2ccccc2)cc1S(=O)(=O)C(C)C	ROS inducer 79.6
COc1ccc(-c2cnc3c(c2)C(=O)N([C@H](C)CO)C[C@H](C)[C@H](CN(C)Cc2cccc(C(F)(F)F)c2)O3)cc1	ROS inducer 110
Cc1ccc(OCC(=O)Oc2ccc(C)cc2)cc1	none (no result: YB-1 expr inh)
C[C@@H]1CN([C@H](C)CO)C(=O)Cc2cc(NS(=O)(=O)c3cn(C)cn3)ccc2O[C@H]1CN(C)Cc1ccc(-c2ccccc2)cc1	none
CCCn1c2ccccc2c2nnc(SCCCC(=O)c3ccc4c(c3)OCCO4)nc21	ROS inducer 142 (no result: YB-1 expr inh)
C[C@H](CO)N1C[C@H](C)[C@H](CN(C)Cc2ccc(-c3ccccc3)cc2)Oc2ccc(NC(=O)CCC(F)(F)F)cc2C1=O	none
Cc1ccc(NC(=O)Nc2ccc(C(C)(C)C)cc2)cc1	none (no result: YB-1 expr inh)
C[C@@H]1CN([C@@H](C)CO)C(=O)c2cccc(NC(=O)Nc3ccc4c(c3)OCO4)c2O[C@H]1CN(C)Cc1ccc(C(F)(F)F)cc1	ROS inducer 88.3
O=C(/C=C/c1ccccc1)Oc1ccc2oc(=O)sc2c1	none (no result: YB-1 expr inh)
FC(F)(F)c1cccc(Nc2ncnc3sc4c(c23)CCC4)c1	ROS inducer 116 (no result: YB-1 expr inh)
COc1ccc(CN(C)C[C@H]2Oc3ccc(NC(=O)C4CC4)cc3CC(=O)N([C@@H](C)CO)C[C@@H]2C)cc1	none
COC(=O)c1c(NC(=O)C2CC(=O)NN2Cc2ccccc2)sc2c1CCC(C)C2 (stereo unspecified)	none (no result: YB-1 expr inh)
Cc1cccc(N(CC(=O)Nc2ccc(I)cc2C)S(C)(=O)=O)c1	ROS inducer 129 (no result: YB-1 expr inh)
O=C(/C=C/c1ccccc1)Nc1ncnc2sc3c(c12)CCC3	none (no result: YB-1 expr inh)
COc1cccc(Nc2nnc(-c3cc4cccc(OC)c4oc3=O)s2)c1	none (no result: YB-1 expr inh)
C[C@@H]1CN([C@H](C)CO)C(=O)c2cccc(NC(=O)CCCCCC(=O)Nc3ccccc3N)c2O[C@@H]1CN(C)Cc1ccc(C(F)(F)F)cc1	none
COc1ccc(OC)c(N(CC(=O)Nc2cccc(Cl)c2Cl)S(C)(=O)=O)c1	none (no result: YB-1 expr inh)
C[C@@H]1CCCCO[C@@H](CN(C)Cc2ccc(C(F)(F)F)cc2)[C@@H](C)CN([C@H](C)CO)C(=O)c2cc(NC(=O)CCC(F)(F)F)ccc2O1	ROS inducer 155.4
CC(C)CNC(=O)c1ccc(COc2ccc3ccccc3c2)o1	none (no result: YB-1 expr inh)
